POLH inh: qHTS for Inhibitors of Polymerase Eta; DNA polymerase eta (Homo sapiens), Q9Y253; recombinant Pol eta, fluorescent DNA replication assay; Potency, µM (series often up to 114 µM), inactives show at the top dose activity change, negative = inhibition, most hits filed as inhibitors; 1.2% of 390,000 active; AID 588591, 2011; note: potency is the fitted concentration of half-maximal effect; % is set by controls: 0 for no effect and ±100 for the full control effect
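Pol eta (10 nM) was preincubated with compounds for 15 min at room temperature, after which fluorescent replication substrate (50 nM final) was added to start the reaction. Fluorescence was read kinetically at 0 and 10 min.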
POLI inh: qHTS for Inhibitors of Polymerase Iota; DNA polymerase iota (Homo sapiens), Q9UNA4; Pol iota fluorescent replication assay, 10 min; Potency, µM (highest dose often 115 µM), for the others: at the top dose activity, negative = inhibition, usual class: inhibitors; 1% of 390,000 active; AID 588590, 2011; note: potency is the fitted concentration of half-maximal effect
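Fluorescent replication assay read twice, at 0 min and 10 min after adding 50 nM (final) substrate. Enzyme (10 nM) and compounds were first incubated 15 min at room temperature; enzyme-free buffer wells were negative controls.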
PI5P4Ka inh: qHTS for Inhibitors of phosphatidylinositol 5-phosphate 4-kinase (PI5P4K); max response, %; Phosphatidylinositol 5-phosphate 4-kinase type-2 alpha (Homo sapiens), P48426; 1.2% of 330,000 active; AID 652105, 2013; PI5P4Kalpha enzyme, ADP-Glo luminescence, 60 min; active compounds read low; active = max response of -50% or lower; inconclusive = between -30% and -50%; inactive = -30% or higher; note: value at the top dose of about 77 µM; % is set by controls: 0 for no effect and ±100 for the full control effect
Target sequence (P48426 whole entry, looked up): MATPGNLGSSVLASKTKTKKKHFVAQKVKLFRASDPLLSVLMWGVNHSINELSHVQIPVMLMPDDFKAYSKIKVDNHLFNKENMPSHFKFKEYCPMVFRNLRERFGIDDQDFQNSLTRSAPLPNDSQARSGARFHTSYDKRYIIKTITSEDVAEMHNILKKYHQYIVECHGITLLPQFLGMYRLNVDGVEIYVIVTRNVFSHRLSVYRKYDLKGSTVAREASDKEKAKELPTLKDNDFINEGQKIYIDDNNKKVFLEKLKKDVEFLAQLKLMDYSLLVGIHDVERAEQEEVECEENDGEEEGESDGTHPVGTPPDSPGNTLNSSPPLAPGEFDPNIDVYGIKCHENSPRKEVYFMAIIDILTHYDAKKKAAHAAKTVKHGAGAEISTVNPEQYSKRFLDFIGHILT
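ADP-Glo luminescence end-point read after a 60 min room-temperature kinase reaction of PI5P4Kalpha plus substrate, initiated with ATP at 5 microM final. Buffer: 0.038 M HEPES pH 7.4, EGTA, 0.1% CHAPS, 5% DMSO.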
Pol beta inh: qHTS Assay for Inhibitors of DNA Polymerase Beta; AID 485314, 2010; Potency, µM (series often up to 114 µM), for the others: top-dose activity change, negative = inhibition, hits mostly inhibitors; P06746; Pol beta primer extension/strand displacement, fluorescence kinetic; 1.3% of 340,000 active; note: potency is the fitted concentration of half-maximal effect; % is set by controls: 0 for no effect and ±100 for the full control effect
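10 nM enzyme + cpd, 15 min RT; start with substrate 50 nM final; read 0 min and after 10 min RT. Corrected, normalized data; 4-parameter Hill curve fit.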
POLK inh: qHTS for Inhibitors of Polymerase Kappa | purified Pol kappa, fluorescent DNA synthesis assay, 10 min | Potency, µM (doses to about 107 µM), inactives show at the highest dose activity, negative = inhibition, hits mostly inhibitors | 0.53% of 400,000 active; note: potency is the fitted concentration of half-maximal effect; % is set by controls: 0 for no effect and ±100 for the full control effect
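Kinetic fluorescence screen: compound preincubated 15 min RT with 10 nM enzyme; 50 nM substrate (final) initiates; reads at 0/10 min.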
WRN helicase inh: qHTS for Inhibitors of WRN Helicase; Bifunctional 3'-5' exonuclease/ATP-dependent helicase WRN (Homo sapiens), Q14191; WRN helicase unwinding, fluorescent forked duplex, kinetic; Potency, µM (series often up to 114 µM), for the others: at the highest dose activity change, negative = inhibition, actives largely listed as inhibitors; 0.46% of 360,000 active; AID 651768, 2012; note: potency is the fitted concentration of half-maximal effect; % is set by controls: 0 for no effect and ±100 for the full control effect; nearly all actives have a fitted effect of over 55% in size
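WRN at 20 nM final preincubated with compound 15 min at room temperature; reaction started with 100 nM fluorophore/quencher forked duplex oligonucleotide and 2 mM ATP final. Unwinding followed kinetically by red fluorescence (ex 525, em 598 nm).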
* marks the source's active call; other numbers are inactive results; ? = inconclusive; / = no result given; [ ] = another dose, or the depositor's remark. Only some compounds are listed: those with a hit (about 2.8% of all), similar ones and a draw of the others. Unless noted, calls come from the whole dose curve; as a rule, active = well fitted curve in the direction sought with a large enough effect; inconclusive = small, poorly fitted or top-dose-only effect, or another doubt; inactive = no such curve, though single readings can be large; an effect the other way counts as inactive or inconclusive.

SMILES | POLH inh | POLI inh | PI5P4Ka inh | Pol beta inh | POLK inh | WRN helicase inh
CCOc1ccc(N=C2NC(=O)S/C2=C\c2ccc(OC)cc2)cc1 | -10% | ? | / | 10µM* | -8% | -16%[57.1 µM]
Cc1csc(NC(=O)/C=C/c2ccc3c(c2)OCO3)n1 | -6% | 6% | 5 | 14% | 2% | -1%
C/C(=N\Nc1ccc(C(=O)c2c(C)cc3ccccn23)cc1[N+](=O)[O-])c1ccc(O)cc1 | -1% | 3% | 8 | 2% | -11% | 9%
Cn1cnc([N+](=O)[O-])c1SCC(O)CN1CCCCC1 (stereo unspecified) | -1% | -12% | -7 | -15% | 5% | 6%
N#CC1=C(S)N(c2ccccc2)C(c2ccc(-c3ccccc3Cl)o2)NC1=O (stereo unspecified) | 45µM* | 1% | -1 | -13% | -7% | -29%
CC1=C(C(=O)OCc2ccccc2)C(c2ccc(Cl)cc2Cl)NC(=O)N1CCCC(=O)O (stereo unspecified) | 0% | ? | -76* | -12% | 2% | -2%
COc1ccc(NC(=O)c2ccc(N3C(=O)C4CC=C(Cl)CC4C3=O)cc2)cc1 (stereo unspecified) | -1% | ? | -51* | ? | -15% | -19%
Cc1ccnc(NS(=O)(=O)c2ccc(NC(=O)Cc3cccs3)cc2)n1 | 2.5µM* | 14µM* | -83* | 20µM* | 32µM* | 40µM*
NC[C@@H]1O[C@@H](O[C@H]2[C@H](O)[C@@H](O[C@@H]3O[C@@H](CO)[C@H](O)[C@@H](N)[C@@H]3O)[C@H](N)C[C@@H]2N)[C@@H](O)[C@H](O)[C@H]1O | / | / | / | / | -5%[60.1 µM] | /
Cc1ccc(N/N=C(\C#N)C(N)=S)cc1C | -12% | 87% | -51* | 8% | -41% | 7%
Cc1cc(C(=O)COC(=O)c2ccc([N+](=O)[O-])o2)c(C)n1CC1CCCO1 (stereo unspecified) | -29% | ? | -6 | ? | -31% | 7%
Nc1nc(N)c(-c2ccccc2)s1 | / | 20% | / | / | -14%[19.4 µM] | /
Cc1ccccc1N1CC(C(=O)Nc2nnc(SCc3cccnc3)s2)CC1=O (stereo unspecified) | 18µM* | ? | ? | 32µM* | -14% | ?
COc1ccc(C(=O)COC(=O)c2cc(C)no2)c(OC)c1 | ? | 50µM* | ? | / | -41% | -16%
CC(OC(=O)[C@@H](NS(=O)(=O)c1ccccc1)C(C)C)C(=O)c1c(N)n(C)c(=O)n(C)c1=O (stereo partly specified) | -12% | / | 2 | / | / | 1%
CCC(=O)OC1(C)C(=O)C=C2C=C(c3ccsc3)OC=C2C1=O (stereo unspecified) | 50µM* | 18µM* | -73* | 50µM* | 50µM* | ?
C[C@@H](CO)[C@H](/C=C/c1ccccc1)CCO[Si](c1ccccc1)(c1ccccc1)C(C)(C)C | / | -15% | / | / | 1% | /
Cc1ccc(/C=C/C(=O)NCc2ccco2)o1 | / | / | / | 22µM* | / | /
CCOc1ccccc1Oc1coc2cc(OCC(=O)O)ccc2c1=O | 28µM* | 3% | -16 | 10µM* | -41% | 4%[11.6 µM]
CCc1cc(C(=O)Cc2cnn(-c3ccccc3)c2)c(O)cc1O | -7% | -8% | -1 | 12% | -4% | -14%
CC12CCC(=O)N1C(C(=O)Nc1cc(S(=O)(=O)N3CCCCCC3)ccc1OCC(F)(F)F)CS2 (stereo unspecified) | -13% | 47% | -7 | -2% | -4% | 4%
CCn1cc(C(=O)N(C)Cc2ccccc2)c(=O)c2cc(S(=O)(=O)N3CCc4ccccc4C3)ccc21 | -12% | 20% | / | 42% | -1% | /
CC(=O)N1CCc2cc(S(=O)(=O)CCC(=O)N3CCN(c4ccccc4)CC3)ccc21 | 8% | -17% | -2 | 1.3µM* | -9% | -10%
O=C(O)c1ccc(/C=C/c2nc3ccccc3c(=O)[nH]2)cc1 | 2% | ? | 1 | 1% | -17% | -3%[57.1 µM]
C/C(=N\NC(=O)c1cc(-c2ccc(C)s2)[nH]n1)c1ccncc1 | 0% | -21% | -5 | ? | -10% | 4%
SMILES | POLH inh | POLI inh | PI5P4Ka inh | Pol beta inh | POLK inh | WRN helicase inh
CC1CN(C(=O)CSc2nnc(-c3cccs3)n2N)CC(C)O1 (stereo unspecified) | 1% | 15% | -1 | / | 2% | -2%
Cc1n[nH]c(=S)n(NC(=O)CC(=O)Nn2c(=S)[nH]nc(C)c2=O)c1=O | -12% | 57% | 10 | 3% | -5% | 2%
COc1ccc(CNCc2c(C(=O)O)c(C)n(Cc3ccccc3C)c2C)cc1OC | -19% | 25% | / | 18% | -5% | /
C=C1C=C(C(F)F)n2ncc(C(=O)NCc3ccc(OC)c(OC)c3)c2N1 | / | 16% | / | / | 0% | /
CCOC(=O)c1ccccc1NS(=O)(=O)c1ccccc1F | -14% | 79µM* | / | 19% | -20% | -12%[57.1 µM]
Cc1ccc(NC(=O)COC(=O)c2ccccc2OCC(=O)Nc2ccc(Br)cc2)c(C)c1 | / | ? | / | / | -11% | /
COc1ccccc1C1(O)CC2CCC(C1)N2S(=O)(=O)c1ccc(C(C)=O)cc1 (stereo unspecified) | -15% | 100µM* | / | 1% | -12%[60.1 µM] | -4%[57.1 µM]
NC(CCC(=O)O)C12CC3CC(CC(C3)C1)C2 (stereo unspecified) | -5% | -17% | 2 | 11% | -9% | -9%
COc1ccc(OCC(=O)Nc2ccc(C(=O)Nc3ccccc3C(=O)O)cc2)cc1 | ? | -19% | ? | ? | 3% | -5%
OC[C@H]1O[C@@H](Oc2cc(O)cc(/C=C/c3ccc(O)cc3)c2)[C@H](O)[C@@H](O)[C@@H]1O | / | / | / | 20µM* | / | /
CCc1nn2c(=O)cc(COc3ccc(NC(=O)c4ccco4)cc3)nc2s1 | -10% | 71µM* | 1 | -21% | -22% | -11%
COCCOC(=O)c1c(-c2ccccc2)c(-c2ccccc2)nn(C)c1=O | -2% | 23% | / | 5% | 0% | /
N#Cc1c(-c2cccc(Br)c2)cc(-c2ccco2)[nH]c1=O | 50µM* | ? | -62* | 18µM* | -38% | ?
O=c1cc(CN2CCN(c3ccccc3)CC2)nc2scc(-c3ccccc3)n12 | -23% | 56µM* | ? | 40µM* | -42% | -2%
Cc1ccc(-n2c(SCc3nc(-c4ccccc4C)no3)nnc2-c2ccncc2)cc1C | -26% | 12% | / | -2% | 9% | /
CCC(NC(=O)CCc1c(C)c2cc3c(C)c(C)oc3cc2oc1=O)C(=O)N[C@@H](Cc1ccccc1)C(=O)O (stereo partly specified) | ? | 8% | -3 | 32µM* | 12% | -25%
Cc1nnc(SCC(=O)c2cc(C)n(C3CC3)c2C)s1 | -4% | -6% | 0 | 35% | -14% | -7%
O=C(O)c1cc(NC(=O)c2ccc([N+](=O)[O-])cc2)cc(NC(=O)c2ccc([N+](=O)[O-])cc2)c1 | ? | -12% | -4 | 9% | -9% | -2%[11.6 µM]
CCOc1ccc(CNC(=O)CCCn2nc(C)c3sc4ccccc4c3c2=O)cc1 | -2% | 89µM* | / | -25% | -27% | /

Source: PubChem
